ChEMBL document CHEMBL4513151, “CO-ADD screening of Institut Català d'Investigació Química (Spain) compounds”
Values joined by “and” are separate entries in the source; they are usually repeats but may differ in a detail not shown here. Equal values may be shown once. Results with a measured potency or affinity are listed apart.

What was measured:
Klebsiella pneumoniae = conditions: Concentration 32 ug.mL-1; ASSAY_TEST Inhibition of Bacterial Growth; detection method Absorption (OD600); MEDIA CAMHB; plate type 384well; NBS; CORNING #3640; time 18 hr
Candida albicans = conditions: 32 ug/mL
Cryptococcus neoformans = conditions: Concentration 32 ug.mL-1, ASSAY_TEST Inhibition of Fungal Growth, detection method Resazurin, Absorption (OD600-OD570), plate type 384well, NBS, CORNING #3640

Structure (SMILES)	Inhibition (Klebsiella pneumoniae) [%]	Inhibition (Candida albicans)	Inhibition (Cryptococcus neoformans) [%]	Inhibition (Cryptococcus neoformans; 32 ug/mL)
C=C1CC(C(=O)OC)(C(=O)OC)C[C@@H]1[C@H](c1ccccc1)n1ccc2ccccc21	21.67	-0.58%	-68.85	
C[C@]12CC[C@@](c3ccc4ccccc4c3)(O1)[C@H]1C=C[C@H](OC(=O)c3ccccc3)[C@H]12	30.93	2.97%	-55.94	
C[C@]12CC[C@@](C)(O1)[C@H]1C=C[C@H](OC(=O)c3ccccc3)[C@H]12	15.14	5.91%	-25.36	
C=C1CC(C(=O)OC)(C(=O)OC)C[C@@H]1[C@@H](NS(=O)(=O)c1ccc(C)cc1)c1ccccc1	18.19	0.13%	-29.89	
C=C1CC2(COC(C)(C)OC2)C[C@@H]1[C@@H](Nc1ccc(Br)cc1)c1ccccc1	31.4	6.45%	-62.96	
C[C@]12CC[C@@](c3ccccc3)(O1)[C@H]1C=C[C@H](OC(=O)c3ccccc3)[C@H]12		-1.59% and 4.39%		-55.26% and -63.64%
C=C1CC(COC)(COC)C[C@@H]1[C@@H](Nc1ccc(Br)cc1)c1ccccc1	12.17	5.3%	-62.06	
C[C@]12CC[C@@H](O1)[C@H]1C=C[C@H](OC(=O)c3ccccc3)[C@H]12	19.45	6.1%	-82.89	
C[C@@H]1CC(=O)C=C2C(=O)[C@@H]3[C@@H](C3(C)C)[C@]21C	18.57	-0.58%	-14.72	
